For 20 molecules, Potency results are on record in PubChem BioAssay (Tox21).

Values joined by “and” are separate entries in the source; they are usually repeats but may differ in a detail not shown here. Equal entries are not always repeated. Results filed as inconclusive are left out. A structure can be active in one record and inactive in another. Active and inactive are the calls of the source. Calls come from the whole dose curve; as a rule, active = well fitted curve in the direction sought with a large enough effect in the repeat runs; inconclusive = weak or mixed curves; inactive = no such curve, though single readings can be large; an effect the other way counts as inactive or inconclusive.

The nature of assay [1]: A CellTox Green Cytotoxicity Assay to monitor cytotoxicity in HEK293 cells - 32 hour (AID 1224881). Note: nearly all actives have a fitted effect of over 40% in size. Note: potency is the fitted concentration of half-maximal effect. Put shortly:
(§1)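 Read-out: fluorescence of a cell-impermeant cyanine dye staining DNA of dead cells, proportional to cytotoxicity. HEK293, 600 cells/well with reagent, compound (23 nL DMSO) added after 5 h; reads at 0, 8, 16, 24, 32, 40 h.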

Assay [2] is described as follows: A CellTox Green Cytotoxicity Assay to monitor cytotoxicity in HepG2 cells - 0 hour (AID 1224882). Note: nearly all actives have a fitted effect of over 35% in size. Put shortly:
(§2)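 HepG2, 600 cells/well premixed w/ CellTox Green; 5 h settle, 37 C/5% CO2; pintool cpd add (DMSO); 37 C, 40 h; fluorescence read at 0, 8, 16, 24, 32, 40 h.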

A short description of assay [3]: A CellTox Green Cytotoxicity Assay to monitor cytotoxicity in HepG2 cells - 32 hour (AID 1224883). Note: nearly all actives have a fitted effect of over 50% in size. Note: potency is the fitted concentration of half-maximal effect. The gist of the method:
as §2

A short description of assay [4]: A CellTox Green Cytotoxicity Assay to monitor cytotoxicity in HEK293 cells - 8 hour (AID 1224884). Note: nearly all actives have a fitted effect of over 35% in size. Note: potency is the fitted concentration of half-maximal effect. Put shortly:
as §1

The nature of assay [5]: qHTS RealTime-Glo MT Cell Viability Assay in HepG2 cells - 16 hour (AID 1224885). Note: nearly all actives have a fitted effect of over 50% in size. Note: potency is the fitted concentration of half-maximal effect. The gist of the method:
(§3)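 Cells + NanoLuc/prosubstrate dispensed (600 cells/well) → 5 h at 37 C/5% CO2 → compounds in DMSO transferred → 40 h incubation at 37 C, luminescence read at 0, 8, 16, 24, 32, 40 h.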

Assay [6] in a line: qHTS RealTime-Glo MT Cell Viability Assay in HEK293 cells - 24 hour (AID 1224886). Note: nearly all actives have a fitted effect of over 50% in size. Note: potency is the fitted concentration of half-maximal effect. The gist of the method:
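Tox21 10K qHTS, HEK293, 600 cells/well, RealTime-Glo reagent co-dispensed with cells; 5 h preincubation, compound by pintool, 37 C, luminescence at 0–40 h.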

Assay [7] in a line: qHTS RealTime-Glo MT Cell Viability Assay in HEK293 cells - 8 hour (AID 1224887). Note: nearly all actives have a fitted effect of over 50% in size. Note: potency is the fitted concentration of half-maximal effect. The gist of the method: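 Luminescence readout at each listed time point; HEK293, 600 cells/well, RealTime-Glo MT reagent added with cells; compounds pinned (23 nL in DMSO) after 5 h at 37 C; continuous culture at 37 C.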
Assay [8] is described as follows: A CellTox Green Cytotoxicity Assay to monitor cytotoxicity in HEK293 cells - 16 hour (AID 1224888). Note: nearly all actives have a fitted effect of over 35% in size. Note: potency is the fitted concentration of half-maximal effect. The gist of the method:
as §1

Assay [9] can be described thus: qHTS RealTime-Glo MT Cell Viability Assay in HepG2 cells - 0 hour (AID 1224889). Note: nearly all actives have a fitted effect of over 50% in size. The gist of the method: as §3
Assay [10] can be described thus: A CellTox Green Cytotoxicity Assay to monitor cytotoxicity in HepG2 cells - 8 hour (AID 1224890). Note: nearly all actives have a fitted effect of over 45% in size. Note: potency is the fitted concentration of half-maximal effect. Put shortly: as §2

As to `c1ccc(OCC2CO2)cc1` (stereo not given), the Potency result in assay [1], in assay [2], in assay [3], in assay [4], in assay [5] and in assay [6] was “inactive” in each case. The Potency entry in assay [7], in [8], in [9] and in assay [10] was “inactive” throughout.

As to `CCS(=O)(=O)c1cccnc1S(=O)(=O)NC(=O)Nc1nc(OC)cc(OC)n1`, the Potency entry in assay [1], in [2], in [3], in assay [4], in assay [5] and in assay [6] was “inactive” throughout. Moreover, the Potency result in [7], in assay [8], in assay [9] and in assay [10] was “inactive” throughout.

Turning to `CCCCCCCCCCCCBr`, the Potency entry in assay [1], in [2], in assay [3], in assay [4], in [5] and in assay [6] was “inactive” each time. Moreover, the Potency result in assay [7], in assay [8], in [9] and in assay [10] was “inactive” in each case.

As to `CCc1ccccc1C`, the Potency result in assay [1], in assay [2], in [3], in assay [4], in assay [5] and in assay [6] was “inactive” in each case. Also, the Potency result in assay [7], in assay [8], in [9] and in [10] was “inactive” each time.

`c1ccc2c(c1)[nH]c1cnccc12`: the Potency entry in assay [1], in assay [2], in assay [3], in assay [4], in assay [5] and in assay [6] was “inactive” in each case. The Potency entry in assay [7], in [8], in [9] and in assay [10] was “inactive” each time.

Regarding `C=CCOC(N)=O`, the Potency result in assay [1], in assay [2], in assay [3], in [4], in assay [5] and in [6] was “inactive” each time. The Potency entry in assay [7], in assay [8], in assay [9] and in assay [10] was “inactive” throughout.

For the molecule `N#Cc1ccc(O)cc1`, the Potency entry in assay [1], in assay [2], in assay [3], in assay [4], in assay [5] and in [6] was “inactive” throughout. Besides, the Potency entry in assay [7], in assay [8], in assay [9] and in [10] was “inactive” throughout.

As for `O=[N+]([O-])c1cc(C(F)(F)F)c(Cl)c([N+](=O)[O-])c1Cl`, the Potency was 7.76 µM (active) in [1]; 21.9 µM (active) in assay [3]; 38.9 µM (active) in [5]; 6.16 µM (active) in assay [6]; 11 µM (active) in [7]; 11 µM (active) in [8]. Also, in [10], the Potency is 54.9 µM (active). The Potency entry in [2], in assay [4] and in assay [9] was “inactive” in each case.

Turning to `CN(C)CCc1c[nH]c2ccc(O)cc12`, the Potency entry in [1], in assay [2], in assay [3], in assay [4], in assay [5] and in assay [6] was “inactive” in each case. Also, the Potency entry in assay [7], in [8], in assay [9] and in [10] was “inactive” each time.

Take `CCCCCCCCCCCCCC[P+](CCCCCC)(CCCCCC)CCCCCC` (tested in a mixture with another compound): the Potency in assay [1] was 13.8 µM (active); in [3] it was 24.6 µM (active); in [4], 24.6 µM (active); in assay [5] it was 49 µM (active); in assay [6] it was 6.92 µM (active); in [7], 13.8 µM (active). Besides, the Potency in [8] is 17.4 µM (active); in assay [10], 43.7 µM (active). Also, the Potency result in assay [2] and in assay [9] was “inactive” each time.

In the case of `N#CCc1ccc(Cl)cc1`, the Potency result in assay [1], in [2], in assay [3], in [4], in assay [5] and in assay [6] was “inactive” throughout. Further, the Potency result in assay [7], in [8], in assay [9] and in [10] was “inactive” throughout.

In the case of `CC(=[OH+])/C=C(/C)[O-].CC(=[OH+])/C=C(\C)[O-].CC(=[OH+])/C=C(\C)[O-].[Fe]`, the Potency result in assay [1], in assay [2], in [3], in [4], in [5] and in assay [6] was “inactive” in each case. Moreover, the Potency result in [7], in assay [8], in assay [9] and in [10] was “inactive” in each case.

`COc1ccc([N+](=O)[O-])cc1O`: the Potency result in assay [1], in assay [2], in [3], in [4], in assay [5] and in assay [6] was “inactive” throughout. For the same molecule, the Potency entry in assay [7], in assay [8], in assay [9] and in assay [10] was “inactive” throughout.

`N#C/C=C/c1ccccc1`: the Potency entry in assay [1], in assay [2], in assay [3], in assay [4], in assay [5] and in [6] was “inactive” each time. Moreover, the Potency entry in assay [7], in [8], in assay [9] and in assay [10] was “inactive” each time.

As to `CC(C)CCCCCOC(=O)c1ccccc1C(=O)OCCCCCC(C)C`, the Potency entry in [1], in [2], in assay [3], in assay [4], in assay [5] and in assay [6] was “inactive” each time. Further, the Potency entry in assay [7], in [8], in assay [9] and in [10] was “inactive” throughout.

Turning to `O=C(O)C1C2CCC(O2)C1C(=O)O` (stereo not given), the Potency result in [1], in [2], in [3], in assay [4], in [5] and in assay [6] was “inactive” throughout. Further, the Potency result in assay [7], in assay [8], in assay [9] and in assay [10] was “inactive” throughout.

For `N#CCCSCCC#N`, the Potency entry in assay [1], in assay [2], in assay [3], in assay [4], in assay [5] and in assay [6] was “inactive” in each case. Besides, the Potency result in [7], in assay [8], in [9] and in assay [10] was “inactive” in each case.

For `Nc1c(Oc2ccccc2)cc(O)c2c1C(=O)c1ccccc1C2=O`, the Potency result in assay [1], in assay [2], in assay [3], in assay [4], in assay [5] and in assay [8] was “inactive” throughout. Moreover, the Potency result in assay [9] and in assay [10] was “inactive” throughout. For the same molecule, the Potency in assay [6] was 21.3 µM (active); in [7] it was 10.7 µM (active).

Consider `O=c1[nH]c2ccccc2n1C1CCN(CCCC(c2ccc(F)cc2)c2ccc(F)cc2)CC1`, for which the Potency in assay [1] is 49 µM (active) and inactive; in assay [3], 24.5 µM (active); in assay [5], 49 µM (active) and inactive; in assay [6], 12.3 µM (active) and 16.9 µM (active); in assay [7] it was 15.5 µM (active); in [10], 54.9 µM (active) and inactive. Further, the Potency entry in assay [2], in assay [4], in [8] and in assay [9] was “inactive” in each case.

In the case of `CCCCCCCCCCCCCCCCCCn1cc[n+](C)c1`, the Potency in assay [1] was 19.4 µM (active); in assay [3], 19.4 µM (active); in [4] it was 24.4 µM (active); in [5], 43.4 µM (active); in assay [6], 15.4 µM (active); in [8] it was 27.4 µM (active). The Potency in [10] was 38.7 µM (active). The Potency result in assay [2], in assay [7] and in [9] was “inactive” in each case.
